Hits are enriched below; roughly 4.7% of the tested compounds scored in any of these assays.
ALR H2O2 inh: human ALR oxidase inhibition via reduced H2O2; P55789; purified ALR, DTT oxidation, H2O2 HRP-luminol luminescence; inhibition, % (test concentration not listed); 3.8% of 290,000 active; AID 485317;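 active = mean replicate inhibition above about 79%, with every replicate also reaching it, limit read from the data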
Target sequence (P55789 whole entry, looked up): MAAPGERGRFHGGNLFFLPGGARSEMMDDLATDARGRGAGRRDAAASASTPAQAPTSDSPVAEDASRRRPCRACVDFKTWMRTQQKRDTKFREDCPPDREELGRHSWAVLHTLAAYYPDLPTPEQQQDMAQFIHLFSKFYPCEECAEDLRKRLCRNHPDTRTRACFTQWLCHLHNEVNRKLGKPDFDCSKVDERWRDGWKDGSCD
eIF4H FP inh: inhibitors of RNA binding by human eIF4H. eIF4H fluorescence polarization binding assay. 0.94% of 290,000 active. inhibition, % at 35 µM. Q15056;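 note: calls also rest on retests at 20 µM and on dose response follow-up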
UBC9 SUMO inh: inhibitors of human SUMOylation (UBC9); HTRF SUMOylation assay, SAE1/SAE2 + UBC9, in vitro; P63279; inhibition, % at 35 µM; 0.36% of 290,000 active; in the data active = inhibition above about 50%, passing the limit was not always enough
Target sequence (P63279 whole entry, looked up): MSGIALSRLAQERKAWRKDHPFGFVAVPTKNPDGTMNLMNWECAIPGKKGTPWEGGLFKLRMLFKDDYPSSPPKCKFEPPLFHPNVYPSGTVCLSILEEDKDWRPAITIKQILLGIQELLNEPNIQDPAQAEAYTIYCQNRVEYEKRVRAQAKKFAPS
PABP FP inh: PABP-poly(A) binding inhibition. P11940. PABP-poly(A) RNA binding, fluorescence polarization. inhibition, % at 35 µM. 1% of 290,000 active;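 note: calls also rest on retests at 20 µM and on dose response follow-up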
PABP1 MLLE inh: blocks PAM2 peptide binding to the PABP1 MLLE domain; P11940; GST-MLLE / FITC-PAM2 fluorescence polarization; inhibition, % at 20 µM; 0.36% of 360,000 active; AID 588489; in the data active = inhibition above about 35%, passing the limit was not always enough;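 note: plate controls were DMSO wells with GST-MLLE for no effect and wells lacking GST-MLLE protein for full effect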
Efflux pump inh: blocks antifungal efflux pumps in multiplex yeast assay; S. cerevisiae Candida pump triplex, Nile Red efflux; inhibition, % at 10 µM; 0.44% of 330,000 active; AID 485275;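 active = plate passing quality check with inhibition over a set limit, or well fluorescence over plate mean plus 4 SD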;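 note: Nile Red retained in pooled yeast measured as flow cytometry median fluorescence; 0% = buffer negative control and 100% = Enniatin B positive control; higher means more Nile Red kept so more efflux inhibition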
Yeast cmpd fluor: counter-screen for efflux pump inhibitors: compound fluorescence; AID 588517; S. cerevisiae AD/pABC3, flow cytometry; 4% of 1,700 active; fluorescence ratio to DMSO, % at 10 µM; shares compounds with Efflux pump inh;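 active = fluorescence ratio to DMSO above its plate's cutoff, the plate mean ratio plus 5 SD, cut at about 210% in these data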;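 note: unstained yeast with no Nile Red so the signal is compound autofluorescence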
Mdr1 pump inh: Candida Mdr1 efflux pump inhibition; shares compounds with Efflux pump inh; S. cerevisiae AD/CaMDR1, Nile Red efflux, flow cytometry; inhibition, % at 10 µM; 1% of 1,700 active; AID 588518; in the data active = inhibition above about 26%;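 note: 0% = DMSO vehicle and 100% = reference inhibitor; higher means more Nile Red retained so more efflux inhibition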
Cdr2 pump inh: Candida Cdr2 efflux pump inhibition; Nile Red retention ratio vs DMSO, % at 10 µM; shares compounds with Efflux pump inh; AID 588520; S. cerevisiae AD/CaCDR2, Nile Red retention, flow cytometry; 4% of 1,700 active; in the data active = Nile Red retention ratio vs DMSO above about 190%;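 note: higher ratio means more blocking of Cdr2 efflux of the dye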
CaCdr1 efflux inh: blocks the Candida albicans Cdr1 efflux pump in yeast; shares compounds with Efflux pump inh; S. cerevisiae AD/CaCDR1, Nile Red efflux, flow cytometry; inhibition, % at 10 µM; 1% of 1,700 active; AID 588522;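 active = inhibition above the screen-wide mean plus twice its standard deviation, cut at about 32% in these data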
* hit, by the source's call; nt = no result given. Unless noted, the rule behind the calls is not given here.

SMILES	ALR H2O2 inh	eIF4H FP inh	UBC9 SUMO inh	PABP FP inh	PABP1 MLLE inh	Efflux pump inh	Yeast cmpd fluor	Mdr1 pump inh	Cdr2 pump inh	CaCdr1 efflux inh
CC(C)CCNC(=O)CCSCCC(=O)NCCC(C)C	-3.0	-5.7	-5.8	-4.9	13.4	8.9*	103.1	-0.1	98.5	0.0
N#CCCN1CCN(C(=S)c2ccc(-c3ccc(Cl)c(Cl)c3)o2)CC1	1.6	9.3	9.5	27.6	23.5	1.0*	104.5	-0.1	89.9	0.1
COc1ccc(C(=O)NCc2ccc(Cl)c(Cl)c2)cc1OC	-2.9	-13.1	-14.3	-8.9	11.1	11.4*	87.3	-0.3	88.8	0.3
O=C1C(=O)N(CC2CCCO2)C(c2ccccc2[N+](=O)[O-])/C1=C(/O)c1ccccc1 (stereo not given)	8.6	6.2	11.0	10.1	3.5	1.4*	85.2	-0.1	96.3	0.0
N#Cc1cnc(NN)nc1	9.1	3.6	-3.2	13.9	4.2	0.9*	106.7	-0.1	105.7	0.2
O=C(c1ccc(Cl)cc1)N1C2C=CC(C2)C1(C(F)(F)F)C(F)(F)F (stereo not given)	-3.7	-6.7	-0.2	-2.5	10.0	15.2*	128.2	1.0	106.0	0.0
CCn1ccnc1CN(C)Cc1c(C(=O)N2C[C@@H](C)O[C@@H](C)C2)nc2ccc(Cl)cn12	-8.7	-4.4	3.4	-9.5	-6.4	-0.1	nt	nt	nt	nt
Cc1ccc(-n2c(C)cc(/C([O-])=C(/C(=S)Nc3ccc(F)c(Cl)c3)[n+]3ccccc3)c2C)cc1	-15.8	21.2	9.6	28.3	-37.8	0.9*	101.4	0.2	93.5	0.0
CC(=O)c1c(C)[nH]c(C(=O)CN2CCN(S(=O)(=O)c3ccccc3F)CC2)c1C	-4.5	nt	nt	nt	2.9	0.0	nt	nt	nt	nt
O=C(CSc1nnc(-c2ccccc2F)o1)N1CCNC1=O	-1.6	nt	nt	nt	-3.3	0.2	nt	nt	nt	nt
Cc1ccc(C)c(-c2cc(C(=O)Nc3sc(C)c(C)c3C(N)=O)c3ccccc3n2)c1	-4.0	-4.9	-9.5	-1.7	6.6	-0.2	98.3	-0.1	103.8	0.0
O=C(O)C1C2CC3C(OC(=O)C31)C2Cl (stereo not given)	-7.1	-1.9	0.9	2.1	-6.2	6.5*	107.9	-0.1	106.0	0.0
CCOc1ccc(-c2cc(C(=O)NCc3cc(OC)cc(OC)c3)[nH]n2)c(C)c1	nt	nt	nt	nt	3.0	nt	nt	nt	nt	nt
CCC(=O)N1CCC2(CC1)Oc1ccc(F)cc1C(=O)C21CC(c2ccccc2)=NO1 (stereo not given)	-3.5	-8.9	-7.5	-2.3	-0.5	0.0	nt	nt	nt	nt
COc1ccc(S(=O)(=O)N2CCOC2CNC(=O)C(=O)NCc2ccccc2OC)cc1 (stereo not given)	-13.6	-2.8	6.2	13.4	-3.2	1.1*	101.7	-0.1	96.3	0.0
COc1ccc(NC(=O)CS(=O)(=O)Cc2nc(-c3ccc(C)cc3)oc2C)cc1	-2.0	2.8	9.3	11.1	-15.9	-0.1	nt	nt	nt	nt
O=C(CCc1ccccc1)NC(=S)Nc1ccc(S(=O)(=O)N2CCOCC2)cc1	2.4	-5.3	-10.3	5.9	44.1*	8.0*	104.0	-0.1	98.7	-0.1
CCSc1ccc2cc(OC)ccc2[n+]1CC	-8.4	4.4	2.5	-12.5	-125.3	-0.1	nt	nt	nt	nt
O=C(Nc1ccnc(-c2cccnc2)n1)c1cccc(Cl)c1Cl	-18.3	-5.0	13.6	0.4	0.9	1.0*	117.5	0.6	116.4	0.0
O=C(Cc1cc(=O)[nH][nH]1)N/N=C/c1ccccc1Cl	nt	31.6	-14.6	9.1	nt	0.1	nt	nt	nt	nt
O=C(Cc1c(F)cccc1Cl)NCC(=O)OCc1ccccc1	19.9	nt	nt	nt	7.9	0.1	nt	nt	nt	nt
CCCCCC(=O)Nc1ccc(S(=O)(=O)NC2=NCCCCC2)cc1	10.1	nt	nt	nt	-6.7	0.1	nt	nt	nt	nt
O=c1c(-c2ccco2)[n+]([O-])c2ccccc2n1OCc1c(F)cccc1F	50.1	23.4	36.4	14.0	-1.3	-0.1	nt	nt	nt	nt
Cc1ccc(S(=O)(=O)N2CCCCC2)cc1NC(=O)COC(=O)c1cccc(O)c1	nt	nt	nt	nt	-3.0	nt	nt	nt	nt	nt
O=C1CCCCN1CCC(=O)N1CCCC(Nc2ccccc2)C1 (stereo not given)	4.3	-12.4	17.8	-0.1	4.6	-0.1	nt	nt	nt	nt
SMILES	ALR H2O2 inh	eIF4H FP inh	UBC9 SUMO inh	PABP FP inh	PABP1 MLLE inh	Efflux pump inh	Yeast cmpd fluor	Mdr1 pump inh	Cdr2 pump inh	CaCdr1 efflux inh
CC(C)=C1C2CCC1C1C(=O)N(c3nc(-c4ccc(F)cc4)c(C)s3)C(=O)C21 (stereo not given)	-10.3	5.9	-26.2	8.1	-1.7	-0.1	nt	nt	nt	nt
O=C(CN1CCN(c2ncc(C(F)(F)F)cc2Cl)CC1)N1CCN(c2ncc(C(F)(F)F)cc2Cl)CC1	nt	-2.6	2.8	12.3	-2.9	0.8*	106.7	-0.2	112.0	0.1
CCn1cc(CNC(=O)c2cccc([N+](=O)[O-])c2)c(C)n1	-1.1	-13.7	3.8	-4.5	4.5	11.1*	101.2	-0.1	107.2	-0.1
CCOc1ccc(/C(O)=C2/C(=O)C(=O)N(c3nc(C)c(C)s3)C2c2ccco2)cc1 (stereo not given)	-0.2	6.9	29.4	19.2	10.3	0.0	nt	nt	nt	nt
COc1ccc2c(c1)OC[C@H]1[C@H]2N2C(=O)CN(CCc3c[nH]c4ccccc34)C(=O)[C@@]2(C)[C@H]1c1ccccc1	-0.9	nt	nt	nt	-14.0	0.2	nt	nt	nt	nt
Fc1ccc(-c2n[nH]c(=S)n2Cc2ccccc2)cc1	4.7	-9.6	-18.7	2.3	-11.6	0.1	nt	nt	nt	nt
CCCCc1ccc(Nc2nc(CCC)cc(=O)[nH]2)cc1	-4.6	9.5	-13.4	5.0	-6.8	0.5	nt	nt	nt	nt
O=C(OCC(=O)N1CCCCC1)c1cc(=O)[nH]c2ccccc12	3.4	nt	nt	nt	-5.3	-0.2	nt	nt	nt	nt
Cc1onc(-c2ccccc2)c1C(=O)OCC(=O)NC(C)c1ccc(Cl)cc1 (stereo not given)	-0.9	nt	nt	nt	4.2	-0.2	nt	nt	nt	nt
Nc1cc(Nc2ccccc2)c2nonc2c1[N+](=O)[O-]	-3.0	-6.4	11.2	1.7	55.9*	1.4*	105.0	0.0	93.0	-0.3
COc1ccc(CCNC(=O)c2cnc3ccccn3c2=O)cc1	-13.4	0.1	-8.4	115.2	1.8	0.0	nt	nt	nt	nt
O=C(COc1ccc(Br)cc1)Nc1ccc(C(=O)Nc2ccccc2C(=O)O)cc1	-9.7	-1.4	-6.7	39.1	3.3	1.2*	101.8	-0.3	88.8	-0.2
CC(C)NCCCOc1ccc(Cl)cc1Br	1.4	-2.3	10.6	2.8	1.0	1.3*	97.6	0.1	107.2	-0.1
CC1(C)OC(=O)NC1c1ccccc1 (stereo not given)	nt	nt	nt	nt	-14.1	nt	nt	nt	nt	nt
